IMPase cell inh – membrane-permeable compound that blocks inositol monophosphatase. inhibition (IP1 accumulation), % at 46.1 µM. AID 901. P97697. CHO-M1 cells, IP1 accumulation, HTRF TR-FRET ratio. 120,000 tested, under 10 active; active = well fitted curve in the direction sought with a large enough effect in the signal ratio, not every such curve was filed as active; inconclusive = small, poorly fitted or top-dose-only effect, or a change in a side signal; inactive = no such curve, though single readings can be large or run the other way; the % refers to the signal ratio;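 also: cells stimulated with carbachol in lithium chloride buffer; higher means more IMPase inhibition seen as more IP1 and lower FRET ratio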
Target sequence (P97697 whole entry, looked up): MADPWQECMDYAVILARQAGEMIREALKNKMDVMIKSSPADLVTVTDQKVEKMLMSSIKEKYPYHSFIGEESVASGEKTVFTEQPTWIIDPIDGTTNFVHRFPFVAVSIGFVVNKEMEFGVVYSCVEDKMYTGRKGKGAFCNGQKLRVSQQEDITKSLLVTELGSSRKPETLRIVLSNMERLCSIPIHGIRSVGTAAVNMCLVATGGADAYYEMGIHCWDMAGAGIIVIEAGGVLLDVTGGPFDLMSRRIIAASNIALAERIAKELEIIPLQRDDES
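The IP-One HTRF competitive assay in carbachol-stimulated CHO-M1 cells quantifies cellular IP1. Compounds spanned up to 46 uM final, and activity is expressed as AC50 from concentration-response fits of the ratio and donor data.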
HPGD inh – inhibitors of human 15-hydroxyprostaglandin dehydrogenase (HPGD); purified HPGD, NADH fluorescence kinetic, PGE2 substrate; 150,000 compounds, 4.3% hits; Potency, µM, hits mostly inhibitors; P15428; AID 894
Target sequence (P15428 whole entry, looked up): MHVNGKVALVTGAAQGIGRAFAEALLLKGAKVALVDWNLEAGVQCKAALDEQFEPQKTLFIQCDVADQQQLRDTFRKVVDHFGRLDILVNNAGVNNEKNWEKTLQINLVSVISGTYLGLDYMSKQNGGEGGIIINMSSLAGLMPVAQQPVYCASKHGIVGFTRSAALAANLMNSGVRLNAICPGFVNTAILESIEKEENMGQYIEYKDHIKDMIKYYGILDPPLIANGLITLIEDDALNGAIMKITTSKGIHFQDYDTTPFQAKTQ
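20 nM HPGD preincubated 15 min at room temperature with compound in 50 mM Tris-HCl pH 8, 0.01% Tween 20. Started with 1 mM NAD+ and 30 uM prostaglandin E2; NADH fluorescence (360/450 nm) read 5 times over 30-s intervals, last minus first.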
12-hLO inh – blocks human 12-lipoxygenase activity; P18054; purified 12-hLO, xylenol orange hydroperoxide absorbance; Potency, µM (highest dose often 57.1 µM), actives largely listed as inhibitors; 150,000 compounds, 0.12% hits; AID 1452; active = well fitted curve in the direction sought with a large enough effect; inconclusive = small, poorly fitted or top-dose-only effect, or another doubt; inactive = no such curve, though single readings can be large; an effect the other way counts as inactive or inconclusive; also: nearly all actives have a fitted effect of over 55% in size
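Xylenol orange chromogenic assay: hydroperoxide from 12hLO oxidises Fe(II), giving red-shifted Fe(III)-XO absorbance. Conditions: 150 nM enzyme, 40 uM arachidonic acid, 25 mM Hepes pH 7.0, 0.01% Triton X-100, 30 min, room temperature.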
IMPase Li inh – IMPase inhibition in cells with lithium potentiation; CHO-M1 cells, IP1 TR-FRET (IP-One), carbachol + lithium; Potency, µM (titrated, usually from 59.4 µM), hits mostly inhibitors; 210,000 compounds, 0.35% hits; AID 1457; active = well fitted curve in the direction sought with a large enough effect; inconclusive = small, poorly fitted or top-dose-only effect, or another doubt; inactive = no such curve, though single readings can be large; an effect the other way counts as inactive or inconclusive;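 also: IP1 builds up when IMPase is blocked and the TR-FRET signal falls; nearly all actives have a fitted effect of over 50% in size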
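Concentration–response in CHO-M1 cells, lithium-potentiated; 30 min at 37C. IP1 detected by competitive TR-FRET after 10 min lysis at RT. Hill-fitted AC50.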
ALDH1A1 block – inhibitors of human aldehyde dehydrogenase 1A1; Potency, µM (titrated, usually from 75.3 µM), hits mostly inhibitors; Purified ALDH1A1, NADH fluorescence, propionaldehyde substrate; P00352; AID 1030; 220,000 compounds, 7.3% hits
PNC assembly inh – blocks assembly of the perinucleolar compartment; 140,000 compounds, 3.1% hits; activity change (PNC), negative = inhibition, % at 10 µM; AID 2417; PC3M PTB-GFP, PNC prevalence imaging, 16 h; stronger effect = lower value;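 active = readout at or below -70, meaning at least 70% loss of cells showing the perinucleolar compartment, a nuclear body marking cancer cells; inconclusive = readout between -30 and a set limit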
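Compounds are pinned in duplicate onto adhered PC3M cells stably expressing GFP-tagged PTB and incubated 16 h at 37 C. Cells are then fixed, nuclei stained with Hoechst, and PNC-positive cells counted.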
A number is an active result; 0 = inactive; ? = inconclusive; - = no result given; [ ] = remark or other dose. Rows were chosen to be rich in hits. Some 11% of all compounds tested hit in one or more screens of this group. Unless noted, calls follow the shape of the dose curve; as a rule, active = well fitted inhibition curve with a large enough effect (not every such curve was filed as active); inconclusive = small, poorly fitted or top-dose-only effect, or another doubt; inactive = no such curve, though single readings can be large or run the other way.

SMILES	IMPase cell inh	HPGD inh	12-hLO inh	IMPase Li inh	ALDH1A1 block	PNC assembly inh
COc1ccc(C2=CC(c3cc(OC)c(OC)c(OC)c3)NC(=S)N2)cc1 (configuration not stated)	0	0	0	0	0	0
COc1cc2c(cc1O)CC[C@@H]1[C@@H]2CC[C@@]2(C)[C@H](O)CC[C@H]12	0	-	0	-	-	-
CCN(CC)S(=O)(=O)c1ccc(N2CCCC2)c(NS(=O)(=O)c2ccc(OC)cc2)c1	-	0	0	0	2.51µM	0
COC(=O)CN(c1ccccc1C)S(C)(=O)=O	0	0	0	0	0	0
Cc1ccc(-c2csc(NC(=O)c3ccc(-c4ccccc4)cc3)n2)o1	0	?	?	0	20µM	0
CSc1nnc(-c2ccco2)c(-c2ccco2)n1	0	8.9µM	0	0	3.5µM	0
C=C(C)C(O)/C=C/c1ccc(C(F)(F)F)cc1 (configuration not stated)	-	0	0	0	0	-
CC(=O)c1cccc(NC(=S)NC(=O)c2ccccc2Cl)c1	-	20µM	0	0	?	0
Cc1cccc(-n2cc[nH]c2=S)c1	-	?	0	0	?	0
CCCn1c(C)nc2c(NCCO)nc(C)nc21	-	0	0	0	0	-
Cc1oc(-c2cc(F)ccc2F)nc1CN1CCN(C)C(=O)[C@@H]1C	-	-	-	0	0	-
CCn1c(SCc2ccccc2Cl)nc2nc3c(cc2c1=O)CCCC3	-	0	0	0	16µM	0
Cn1c(-c2ccccc2)cc(=O)c2ccccc21	0	25.1µM	0	0	0	0
COc1ccc(NS(=O)(=O)c2ccc(Oc3ncccn3)cc2)cc1	0	0	0	0	0	?
CC1CC2(CC(C)(C(=O)CSc3n[nH]c(-c4ccccc4Cl)n3)OC2=O)C(=O)O1 (configuration not stated)	0	?	0	0	18µM	0
COc1ccccc1NC(=O)c1sc2nc(C)c(C(=O)Nc3ccc(C)cc3C)c(-c3ccc(C)o3)c2c1N	0	-	-	-	-	-
S=C1NC(C23CC4CC(CC(C4)C2)C3)=CC(c2ccc3c(c2)OCO3)N1 (configuration not stated)	-	-	-	0	2.51µM	-
COC(=O)c1ccc(C2c3c(oc4cc(C)c(C)cc4c3=O)C(=O)N2c2ccccn2)cc1 (configuration not stated)	0	-	-	-	-	-
O=C(NC1CCCCC1)N1CCN(c2ncccn2)CC1	0	0	0	0	0	-83
COCC(C)N=C1NN=C(c2ccc(NC(C)=O)cc2)CS1 (configuration not stated)	-	-	-	0	?	-
O=C1CC(c2ccc(Cl)cc2)Sc2nc(-c3ccc(F)cc3)nn21 (configuration not stated)	0	-	-	-	-	-
Cc1cc(N=CC2=C(O)CC(C)(C)CC2=O)no1	0	0	0	0	0	0
Cc1ccc(C(=O)ONc2ccc(N=O)cc2)cc1	0	0	0	0	?	-117.0
COc1ccc(NC(=S)Nc2ccc(S(N)(=O)=O)cc2)c(OC)c1	-	-	-	0	?	-
COc1cccc(C(=O)Nc2cccc(NC(=O)c3ccc(Cl)cc3Cl)c2)c1	0	-	-	-	-	-
SMILES	IMPase cell inh	HPGD inh	12-hLO inh	IMPase Li inh	ALDH1A1 block	PNC assembly inh
Cc1oc(/N=C/c2c(O)ccc3ccccc23)c(C#N)c1C	0	0	0	0	35.5µM	0
CC(C)NCC#CCOc1ccc(Cl)cc1	-	-	-	0	2.4µM	-
O=C(COC(=O)/C=C/c1cccs1)NC(=O)Cc1ccccc1	-	-	-	0	?	-
COc1ccc(-c2nc3cnc(N(C)C)nc3n(C[C@H]3CCCO3)c2=O)cc1	-	-	-	0	?	-
COc1ccc(CNc2ncnc3ccc(-c4ccccc4OC)cc23)c(OC)c1	-	-	-	0	?	-
O=C(CO/N=C/c1ccccc1OC(F)F)N1CCc2ccccc21	-	0	0	0	16µM	0
O=c1ccn([C@@H]2O[C@@H](COP(=O)(O)OP(=O)(O)O)[C@H](O)[C@@H]2O)c(=O)[nH]1	0	-	0	-	-	-
Cn1c(=O)c2c(nc(N3CCCCC3)n2CCSc2nc3ccccc3s2)n(C)c1=O	0	0	0	0	28.2µM	0
O=C(CSC1=NS(=O)(=O)c2ccccc21)Nc1ccccc1	0	16µM	0	0	0.56µM	0
O=C(Nc1ccc(Cl)cc1)Nc1nnc(SCc2ccc(Cl)cc2)s1	0	0	0	0	0	-111
O=C1CC(Sc2nnc(-c3ccccc3)o2)C(=O)N1c1ccccc1 (configuration not stated)	?	22µM	0	?	1.8µM	0
O=C(c1ccco1)N1CCC2(CC1)CCN(c1ccccc1)CC2	-	0	0	0	?	-
Cc1ccc(/C=C/C2=C[C@]3(C)C[C@]2(C)[C@H](c2ccc(C)cc2)CC3=O)cc1	-	0	0	0	?	-
O=C(NCc1n[nH]c(=S)n1-c1cccc(C(F)(F)F)c1)c1ccc(S(=O)(=O)N2CCCC2)cc1	-	-	-	0	?	-
Cc1ccc(CNC(=O)CCNS(=O)(=O)c2ccc(C)cc2)cc1	0	0	0	0	14µM	0
Cc1csc(N/N=C\c2cccnc2)n1	-	-	-	0	11.2µM	-
COc1ccc(OC)c(S(=O)(=O)N2CCC(C(=O)N3CCN(Cc4ccccc4)CC3)CC2)c1	0	0	0	0	?	-80
O=c1cc(-c2cccc(O)c2)oc2ccc(O)cc12	-	7.08µM	0	0	?	-
Cc1nn(Cc2ccccc2Cl)c(C)c1NC(=O)CCCn1nc(C)c([N+](=O)[O-])c1C	0	0	0	0	16µM	0
O/N=C/c1ccc(-c2cc(Cl)ccc2Cl)o1	-	4.5µM	0	0	0	0
CCn1c(SCC(=O)Nc2ccccc2C)nc2nc3c(cc2c1=O)COC(C)(C)C3	-	-	-	-	14µM	-
CN(C)c1ncc2nc(-c3ccccc3)c(=O)n(CCC#N)c2n1	-	-	-	0	?	-
CC(=O)c1c(C)[nH]c(C(=O)CSc2nnc(-c3cccs3)n2Cc2ccccc2)c1C	0	?	0	0	13µM	?
Cn1cccc1C(=O)N1CCC2(CCCN(c3cccc(-c4ccccc4)c3)C2)CC1	-	0	0	0	0	-
Cc1cccc(C(=O)N2CCN(c3ncnc4c3cnn4-c3ccccc3)CC2)c1	0	0	0	0	10µM	0
SMILES	IMPase cell inh	HPGD inh	12-hLO inh	IMPase Li inh	ALDH1A1 block	PNC assembly inh
CC(C)(C)c1ccc(C(=O)NCC(=O)OCC(=O)Nc2ccccc2[N+](=O)[O-])cc1	-	0	0	0	6.3µM	0
CC1CCCCN1CC(=O)Nc1ccc(Oc2ccccc2)cc1 (configuration not stated)	0	?	0	0	0	0
C=C1c2ccccc2O[C@H](C(=O)OCC)C1OC (mixture of isomers)	-	0	0[0.00818 µM]	0	32µM	-
CN(C)C(=O)c1cc(C(=O)c2ccccc2Cl)c[nH]1	-	-	-	0	7.94µM	-
C[C@H](CCC(=O)O)[C@H]1CC[C@@H]2[C@H]3CC[C@H]4C[C@H](O)CC[C@]4(C)[C@@H]3CC[C@@]21C	-	0	-	0	0	-
CC(NC(=O)c1cc2c(s1)CCCC2)C(C)(C)C (configuration not stated)	0	14µM	0	0	0	0

Screens as filed in PubChem BioAssay.
